Hits are enriched below; roughly 1.2% of the tested compounds scored in any of these assays.
CCT chaperon mod: High-Throughput Screening for Modulators of Cytosolic Chaperonin Activity | AID 651819, 2012 | activity change, % (no concentration beside the values), hits read low | purified chaperonin ATPase assay, HTRF ADP detection, 30 min | 0.3% of 360,000 active; in the data active = activity change below about -30%; also: % is scaled to controls: 0 for no effect and ±100 for the full control effect
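TRiC (40 or 20 nM final, by batch activity) in 30 mM Tris pH 7.4, 100 mM KCl, 5 mM MgCl2, 1 mM DTT was treated with compound at 76 uM single dose, then 10 uM ATP, 30 min at 37 °C. ADP was read by HTRF Transcreener.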
uPA generation: qHTS for Inhibitors of Cell Surface uPA Generation; AID 540303, 2011; cell surface uPA generation assay, qHTS; Potency, µM (highest dose often 38.3 µM), for inactives: top-dose activity change, negative = inhibition, actives largely listed as inhibitors; 0.31% of 330,000 active; active = well fitted inhibition curve with a large enough effect; inconclusive = small, poorly fitted or top-dose-only effect; inactive = no such curve, though single readings can be large or run the other way; tested in mouse RAW 264.7 cells; also: potency is read from the fitted curve at half-maximal effect; % is scaled to controls: 0 for no effect and ±100 for the full control effect; nearly all actives have a fitted effect of over 55% in size
TSHR antag: Antagonists of the Thyroid Stimulating Hormone Receptor: HTS campaign | Thyrotropin receptor (Homo sapiens), P16473 | TSHR-expressing cells, TSH-stimulated cAMP HTRF, 2 h; hits give low values | activity change, negative = inhibition, % at 11.5 µM | 0.2% of 330,000 active | AID 504810, 2011;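 active = activity change below a set negative limit, meaning inhibition stronger than a set level, cut at about -70% in these data; inconclusive = activity change between two set negative limits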; also: % is scaled to controls: 0 for no effect and ±100 for the full control effect
Target sequence (P16473 whole entry, looked up): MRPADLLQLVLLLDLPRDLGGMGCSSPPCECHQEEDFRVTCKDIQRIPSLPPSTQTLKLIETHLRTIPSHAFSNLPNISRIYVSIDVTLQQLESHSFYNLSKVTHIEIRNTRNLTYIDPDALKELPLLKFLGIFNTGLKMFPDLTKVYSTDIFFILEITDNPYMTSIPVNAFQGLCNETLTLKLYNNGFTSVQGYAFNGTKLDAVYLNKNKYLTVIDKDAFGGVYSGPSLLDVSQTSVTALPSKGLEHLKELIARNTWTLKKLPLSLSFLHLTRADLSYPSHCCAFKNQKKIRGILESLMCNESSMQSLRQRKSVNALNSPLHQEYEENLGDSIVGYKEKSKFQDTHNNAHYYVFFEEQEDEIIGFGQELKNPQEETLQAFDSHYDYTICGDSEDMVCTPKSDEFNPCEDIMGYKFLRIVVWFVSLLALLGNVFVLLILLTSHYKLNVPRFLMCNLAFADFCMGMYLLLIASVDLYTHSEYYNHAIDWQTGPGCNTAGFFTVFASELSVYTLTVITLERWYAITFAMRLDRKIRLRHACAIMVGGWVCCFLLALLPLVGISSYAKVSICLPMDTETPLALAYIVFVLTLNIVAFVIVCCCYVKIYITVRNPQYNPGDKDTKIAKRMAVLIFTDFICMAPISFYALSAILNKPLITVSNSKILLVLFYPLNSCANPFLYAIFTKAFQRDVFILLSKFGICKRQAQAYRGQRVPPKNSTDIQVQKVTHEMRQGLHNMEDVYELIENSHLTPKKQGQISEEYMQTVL
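Inhibition of cAMP made by TSHR-expressing cells under TSH stimulation (4nM final, EC80; 2 h, 37 deg C) is quantified with a one-step lysis HTRF kit, anti-cAMP cryptate versus cAMP-d2.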
gsp agonist: qHTS for Agonist of gsp, the Etiologic Mutation Responsible for Fibrous Dysplasia/McCune-Albright Syndrome: qHTS | gsp mutant cells, cAMP HTRF, 30 min | 0.13% of 340,000 active | AID 624287, 2012 | Potency, µM (titrated, usually from 76.9 µM), for inactives: top-dose activation (cAMP increase), usual class: activators; active = well fitted activation curve with a large enough effect; inconclusive = small, poorly fitted or top-dose-only effect, or another doubt; inactive = no such curve, though single readings can be large or run the other way; cell line not stated here;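 also: phosphodiesterase inhibitor Ro 20-1724 added with compounds to block cAMP breakdown; potency is read from the fitted curve at half-maximal effect; nearly all actives have a fitted effect of over 60% in size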
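Cells in DMEM/10% FBS with G418 were pretreated with compounds in DMSO plus […] (300 uM stock) for 30 min at 37C. cAMP was measured by HTRF (cAMP-d2 plus anti-cAMP antibody-K) after 30 min at room temperature.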
gsp antag: qHTS for Antagonists of gsp, the Etiologic Mutation Responsible for Fibrous Dysplasia/McCune-Albright Syndrome: qHTS; AID 624288, 2012; Potency, µM (titrated, usually from 76.9 µM), without a hit: top-dose activity change, negative = inhibition, most hits filed as inhibitors; 0.4% of 340,000 active; gsp-mutant cells, cAMP HTRF, 30 min; calls by dose curve; cell line not stated here;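 also: intracellular cAMP measured with PDE inhibitor Ro 20-1724 present during compound exposure; potency is read from the fitted curve at half-maximal effect; % is scaled to controls: 0 for no effect and ±100 for the full control effect; nearly all actives have a fitted effect of over 65% in size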
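G418-selected cells were plated in DMEM/10% FBS for 16-24 h at 37C, then treated with compounds plus the PDE inhibitor […] (300 uM solution added) for 30 min at 37C. Intracellular cAMP was measured by HTRF after 30 min lysis at room temperature.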
Mm-Cpn inhibitor: Inhibitors of TCP-1 ring complex (TRiC) of Methanococcus maripaludis (MmCpn): qHTS; purified Mm-Cpn ATPase, ADP Transcreener TR-FRET; Chaperonin Mm-Cpn (Methanococcus maripaludis); 0.031% of 330,000 active; Potency, µM (highest dose often 76.9 µM), for the others: at the highest dose activity, negative = inhibition, most hits filed as inhibitors; AID 504842, 2011; active = well fitted inhibition curve with a large enough effect; inconclusive = small, poorly fitted or top-dose-only effect; also: potency is read from the fitted curve at half-maximal effect; % is scaled to controls: 0 for no effect and ±100 for the full control effect; nearly all actives have a fitted effect of over 80% in size
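Inhibition of chaperonin ATP hydrolysis is measured as reduced ADP production, detected by competitive TR-FRET in which signal falls with ADP. Final enzyme 25 nM and ATP 10 uM, reacted 30 min at 37°C.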
An asterisk follows results filed as active; [ ] = dose if it differs, or a comment.

What do the screens show for `CCOc1ccc(NC(=O)CN2CCCC2c2cccs2)cc1S(=O)(=O)N1CCCC1` (centres undefined)?
CCT chaperon mod: -1.1; uPA generation: 13.9%; TSHR antag: -8.6; gsp agonist: inconclusive; gsp antag: inconclusive; Mm-Cpn inhibitor: -0.1%

How did COc1ccc(CCN(Cc2cccs2)S(=O)(=O)c2ccc(-n3cnnn3)cc2)cc1OC do in these assays?
CCT chaperon mod: 0.0; uPA generation: -7.8%; TSHR antag: -19.0; gsp agonist: inconclusive; gsp antag: -1.5%; Mm-Cpn inhibitor: -0.1%

What do the screens show for `CCC(C)NC(=O)c1ccc2c(Cl)c3c(nc2c1)CCC3` (centres undefined)?
CCT chaperon mod: -1.3; uPA generation: inconclusive; TSHR antag: -5.0; gsp agonist: -1.5%; gsp antag: -14.2%; Mm-Cpn inhibitor: -0.1%

Results for COc1ccc2c(c1OC)C(=O)N(c1cccc(NC(C)=O)c1)C2 ?
CCT chaperon mod: -2.2; uPA generation: -5.8%; TSHR antag: -6.0; gsp agonist: inconclusive; gsp antag: -8.8%; Mm-Cpn inhibitor: 0.9%

How did O=C(OCCN1C(=O)c2ccccc2C1=O)c1cc2ccccc2o1 do in these assays?
CCT chaperon mod: 0.6; uPA generation: 3.6%; TSHR antag: -4.5; gsp agonist: 5.9%; gsp antag: inconclusive; Mm-Cpn inhibitor: 0.7%

Results for N#CNC(=Nc1cccc(F)c1)SCc1ccccc1F ?
CCT chaperon mod: -0.4; uPA generation: 12.6µM*; TSHR antag: 4.9; gsp agonist: -1.1%; gsp antag: -26.5%; Mm-Cpn inhibitor: -8.4%

Results for CN(C)C(=O)c1ccc(N=Nc2c(O)c3ccccc3[nH]c2=O)cc1 ?
CCT chaperon mod: -1.6; uPA generation: -9.7%; gsp agonist: 18.1%; gsp antag: -23.0%

How did CC(=O)c1ccc(N2CCN(c3ccccc3O)CC2)c([N+](=O)[O-])c1 do in these assays?
CCT chaperon mod: -1.5; uPA generation: -0.7%; TSHR antag: -9.7; gsp agonist: 16.4%[15.4 µM]; gsp antag: 31.6µM*; Mm-Cpn inhibitor: -0.9%

What do the screens show for `Cc1sc2ncnc(N3CCC(C(=O)Nc4ccc(Cl)c(Cl)c4)CC3)c2c1C`?
CCT chaperon mod: -2.0; uPA generation: -9.9%; TSHR antag: -3.0; gsp agonist: -18.4%; gsp antag: -26.5%; Mm-Cpn inhibitor: -4.7%

Results for Cn1cc(C(=O)c2ccc(Cl)cc2)cc1-c1nc2ccccc2n1C ?
CCT chaperon mod: -1.3; uPA generation: -12.1%; TSHR antag: -13.8; gsp agonist: inconclusive; gsp antag: 35.5µM*; Mm-Cpn inhibitor: -6.4%

What do the screens show for `O=C1C(=O)N(CCCn2ccnc2)C(c2cccc(Br)c2)/C1=C(\O)c1ccc2c(c1)OCCO2` (centres undefined)?
CCT chaperon mod: -1.7; uPA generation: -3.4%; TSHR antag: 17.2; gsp agonist: 11.2µM*; gsp antag: -5.1%; Mm-Cpn inhibitor: -10.5%

How did Cc1cccc(N2CCN(S(=O)(=O)c3ccc4c(c3)CC(C)N4C(=O)C3CC3)CC2)c1C (centres undefined) do in these assays?
CCT chaperon mod: -0.2; uPA generation: -13.1%; TSHR antag: -1.0; gsp agonist: -5.9%; gsp antag: -2.8%; Mm-Cpn inhibitor: -0.9%

How did O=C(O)c1ccc(N=Nc2c(O)[nH]c3ccccc23)cc1 do in these assays?
CCT chaperon mod: -12.7; uPA generation: -2.2%; TSHR antag: 26.0; gsp agonist: inconclusive; gsp antag: 28.2µM*; Mm-Cpn inhibitor: -2.4%

What do the screens show for `COc1ccccc1N1CCN(C(=O)c2cccc(S(=O)(=O)N3c4ccccc4CC3C)c2)CC1` (centres undefined)?
CCT chaperon mod: -4.3; uPA generation: -10.3%; gsp agonist: 11.0%; gsp antag: 31.6µM*

What do the screens show for `CN1CCN(c2nnc(-c3cccs3)c3ccccc23)CC1`?
CCT chaperon mod: -2.8; uPA generation: -4.8%; TSHR antag: -13.3; gsp agonist: -9.1%[15.4 µM]; gsp antag: 1.0%; Mm-Cpn inhibitor: -2.9%

Results for COc1cc2c(-c3ccc4cc[nH]c4c3)c(-c3ccsc3)oc(=O)c2cc1OC ?
CCT chaperon mod: -1.8; uPA generation: 19.5%; TSHR antag: -6.3; gsp agonist: -26.4%; gsp antag: -11.0%; Mm-Cpn inhibitor: -8.4%

What do the screens show for `CCc1ccccc1NC(=O)c1ccoc1C`?
CCT chaperon mod: 0.7; uPA generation: 2.1%; TSHR antag: -8.4; gsp agonist: 0.4%; gsp antag: 8.4%; Mm-Cpn inhibitor: 0.3%

How did Cc1cccc(CCNC(=O)COc2cc(=O)n(C)c3ccccc23)c1 do in these assays?
CCT chaperon mod: -25.6; uPA generation: 1.9%; TSHR antag: 1.0; gsp agonist: -0.1%[15.4 µM]; gsp antag: 31.6µM*; Mm-Cpn inhibitor: 1.2%

How did O=C1c2ccccc2C(=O)N1CCOc1ccccc1Br do in these assays?
CCT chaperon mod: -5.2; uPA generation: 0.7%; TSHR antag: -12.6; gsp agonist: 3.55µM*; gsp antag: -5.2%; Mm-Cpn inhibitor: -3.7%

How did Nc1ccc2c(c1)C(=O)c1ccccc1-2 do in these assays?
CCT chaperon mod: 0.2; uPA generation: -0.9%; gsp agonist: -26.3%; gsp antag: -7.5%

How did Cc1c(NS(=O)(=O)c2cccc(C(=O)NCc3ccccc3)c2)c(=O)n(-c2ccccc2)n1C do in these assays?
CCT chaperon mod: -1.9; uPA generation: -2.2%; TSHR antag: 11.6; gsp agonist: 20.6%[15.4 µM]; gsp antag: 1.9%; Mm-Cpn inhibitor: 0.8%

Results for CCCCC(=O)Nc1ccc2c(c1)oc1ccccc12 ?
CCT chaperon mod: -0.3; uPA generation: -3.8%; TSHR antag: -15.5; gsp agonist: -26.1%; gsp antag: -13.2%; Mm-Cpn inhibitor: 2.1%

How did Cc1ccc(Sc2c(C=O)c3ccccc3n2C)cc1 do in these assays?
CCT chaperon mod: -0.2; uPA generation: -1.6%; TSHR antag: -9.2; gsp agonist: 17.8µM*; gsp antag: -3.9%; Mm-Cpn inhibitor: -19.0%

Screening data: PubChem, National Center for Advancing Translational Sciences (NCATS)
